PPC-1+TRAIL kill = kills PPC-1 cancer cells in the presence of TRAIL | PPC-1 cells + TRAIL, ATPLite viability luminescence | cell killing (% activity), % at 4 µM or 5 µM | 220,000 compounds, 0.41% hits;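 active = cell killing above 50% in the first pass at 4 µM, then a duplicate retest at 5 µM averaging 50% or more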;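 note: plate controls were cells with TRAIL plus DMSO for no effect and medium-only wells lacking cells for full effect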
Platelet DG rel = modulates dense granule release in human platelets. 300,000 compounds, 0.22% hits. human platelet-rich plasma, SFLLRN dense granule ATP release, luminescence. inhibition, %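 (compounds screened at 7.5 µM in platelet-rich plasma)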;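 active = mean replicate score, as percent of positive control, at or above 50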
TRAIL sens C8 = sensitizes caspase-8 expressing cells to TRAIL. inhibition (viability loss, TRAIL sensitization), % at 10 µM. 360,000 compounds, 1% hits. NB7+C8 cells + TRAIL, ATPlite viability luminescence;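 active = compounds causing at least 50% loss of cell viability in the single-dose screen, relative to plate controls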
STAT1 blocker = reduces IFN-gamma driven STAT1 reporter signal; NIH 3T3 STAT1-luciferase reporter, luminescence; inhibition, % at 5.5 µM; 200,000 compounds, 0.35% hits;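 active = inhibition above a set limit, the mean inhibition across all tested compounds plus 3 SD, cut at about 34% in these data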;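 note: 0% = IFN-gamma with DMSO and 100% = IFN-gamma with 300 µM nifuroxazide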
STAT3 blocker = reduces IL-6 driven STAT3 reporter signal. 190,000 compounds, 0.89% hits. U3A cells, IL-6 STAT3-luciferase reporter, luminescence; host cell line lacks STAT1. inhibition, % at 5.5 µM;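 active = inhibition above the mean inhibition across all screened compounds plus 3 SD, cut at about 44% in these data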;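 note: 0% = DMSO only wells and 100% = 100 µM nifuroxazide control wells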
* = called active by the depositor. In the library only some 1.6% were active in any assay of this set; here they are far more common.

`CCCCC(=O)N(C)c1c(C)nc2ccc(C(=O)Nc3cccc(NS(C)(=O)=O)c3)cn12` gave TRAIL sens C8 -10.
Screening O=C(OCc1ccccc1)N1CCN(C(c2ccnc3ccccc23)c2nnnn2-c2ccc3c(c2)OCCO3)CC1 (centres undefined) returned TRAIL sens C8 24.
`CCCC(=O)Nc1ccc2c(c1)C(=O)N(C)C[C@@H](OC)[C@H](C)CN(Cc1ccc(-c3ccccn3)cc1)[C@@H](C)CO2` gave TRAIL sens C8 -1.
Screening O=C(NC(=S)Nc1nc2ccccc2s1)c1cccs1 returned PPC-1+TRAIL kill 13, Platelet DG rel 0, TRAIL sens C8 84*, STAT1 blocker -37 and STAT3 blocker -66.
`N#CN1C2CCC1CC(O)(c1ccccc1)C2` (centres undefined) gave TRAIL sens C8 9.
`CN(C)C(=O)c1cccc(COc2ccc(N3C(N)=NC(N)=NC3(C)C)cc2Cl)c1` gave TRAIL sens C8 83*.
Cc1ccc(N=Cc2c(C)[nH]n(-c3nc4ccccc4[nH]3)c2=O)cc1 was read as PPC-1+TRAIL kill 79*, Platelet DG rel 45, TRAIL sens C8 89*, STAT1 blocker 11 and STAT3 blocker 28.
For COc1cccc(N/C=C/C(=O)c2ccc(C)cc2)c1 the results were Platelet DG rel 24 and TRAIL sens C8 64*.
CCOC(=O)c1c(CSC(=N)N)n(-c2ccc(C)cc2)c2cc(Br)c(OC(C)=O)cc12 was read as PPC-1+TRAIL kill 18, Platelet DG rel 6, TRAIL sens C8 93*, STAT1 blocker 3 and STAT3 blocker -5.
O=S1(=O)C=C(Sc2nnc(-c3ccccc3)o2)c2ccccc21 was read as PPC-1+TRAIL kill 21, Platelet DG rel 8, TRAIL sens C8 73*, STAT1 blocker 13 and STAT3 blocker -2.
Screening Nc1nc(-c2ccc(NC(=O)c3ccco3)cc2)cs1 returned Platelet DG rel -1 and TRAIL sens C8 74*.
`CCc1nn(CC(=O)NCCC2=CCCCC2)c(=O)c2cc3cc(F)ccc3n12` gave Platelet DG rel -8 and TRAIL sens C8 24.
`CC(C)(C)OC[C@H](NC(=O)c1[nH]cnc1C(=O)Nc1ccccc1F)C(=O)OC(C)(C)C` gave TRAIL sens C8 60*.
OC[C@@H]1CN(Cc2ccc(Cl)cc2)C[C@H](n2cnc3c(N4CCCC4)ncnc32)O1 was read as TRAIL sens C8 2.
Screening COc1ccc(C(=O)N/N=C(/C)c2cccc(NC(=O)c3ccccc3F)c2)cc1 returned Platelet DG rel -6 and TRAIL sens C8 59*.
For O=C(O)c1cc(-c2ccc3ccccc3n2)nc2ccccc12 the results were Platelet DG rel 8 and TRAIL sens C8 78*.
`C=CCOC(=O)c1sc(NC(=O)c2ccco2)nc1C` gave PPC-1+TRAIL kill 48, Platelet DG rel 4, TRAIL sens C8 50*, STAT1 blocker -7 and STAT3 blocker 13.
`c1c2c(cc3sc(N4CCOCC4)nc13)OCO2` gave PPC-1+TRAIL kill 38, Platelet DG rel 23, TRAIL sens C8 21, STAT1 blocker -20 and STAT3 blocker 22.
O=C(Nc1nc2ccccc2[nH]1)c1ccc(Cl)cc1 was read as Platelet DG rel 18 and TRAIL sens C8 87*.
Screening CSc1ccc(S(=O)(=O)N2CCC(C(=O)NC3CC3)CC2)cc1 returned Platelet DG rel 5 and TRAIL sens C8 4.
O=C(NN=Cc1ccc2c(c1)OCO2)NN=Cc1ccc2c(c1)OCO2 was read as TRAIL sens C8 16.
For O=C(Nc1ccc(N2CCCC2)c(Cl)c1)c1ccco1 the results were PPC-1+TRAIL kill 24, Platelet DG rel -1, TRAIL sens C8 55*, STAT1 blocker -47 and STAT3 blocker 35.
For CCC(C)Nc1ccc(NC(C)CC)cc1 (centres undefined) the results were TRAIL sens C8 77*.
Screening CC(C)C[C@H]1CN=C(Nc2ccccc2)N1CC1CCC(C(C)(C)C)CC1 (some centres undefined) returned TRAIL sens C8 26.
For Cc1ccc(NC(=O)CCC(=O)NNC(=O)c2cccs2)c(C)c1 the results were PPC-1+TRAIL kill 15, Platelet DG rel 7, TRAIL sens C8 -3, STAT1 blocker 0 and STAT3 blocker 5.
COc1cc(-c2coc3c(C(=O)NC4CCCCC4)cccc23)ccc1O was read as TRAIL sens C8 11.
For CCCCCCCCN1C(=O)[C@H](CC(=O)N2CCOCC2)C[C@@]2(C(=O)OCC)CCCC=C12 the results were TRAIL sens C8 6.
Screening CCCCCCn1c(NCC)nc2c1c(=O)n(C)c(=O)n2C returned PPC-1+TRAIL kill 8, Platelet DG rel -2, TRAIL sens C8 8, STAT1 blocker 40* and STAT3 blocker 67*.
For Oc1[nH]c2ccccc2c1C=Nc1ccc2c(c1)OCCO2 the results were PPC-1+TRAIL kill 36, Platelet DG rel 9, TRAIL sens C8 57*, STAT1 blocker -85 and STAT3 blocker 37.
O=C(NC(=S)Nc1ccc(Cl)cn1)c1cc([N+](=O)[O-])ccc1N1CCOCC1 was read as Platelet DG rel 5 and TRAIL sens C8 10.
Cc1ncoc1C(=O)Nc1ccc2c(c1)OCCO2 was read as PPC-1+TRAIL kill 6, Platelet DG rel 66*, TRAIL sens C8 8, STAT1 blocker -21 and STAT3 blocker 25.
O=C(Nc1ccc(F)cc1)N1CCN(c2nc3ccccc3s2)CC1 was read as PPC-1+TRAIL kill 11, Platelet DG rel 0, TRAIL sens C8 0, STAT1 blocker 7 and STAT3 blocker 46*.
Screening C[C@H]1CN([C@@H](C)CO)C(=O)CCCn2cc(nn2)CO[C@@H]1CN(C)C(=O)Oc1ccccc1 returned TRAIL sens C8 -2.
CCOc1cccc(C(=O)Nc2ccc3c(c2)OCCO3)c1 was read as Platelet DG rel 7 and TRAIL sens C8 59*.
Screening CCN(CC)C(=O)c1[nH]cnc1C(=O)NCc1ccccc1 returned TRAIL sens C8 -19.
`O=C(Nc1ccc(Br)cc1)c1ccc(N2C(=O)C3CCCCC3C2=O)cc1` (centres undefined) gave Platelet DG rel -7 and TRAIL sens C8 7.
`C#Cc1ccc(NC(=O)C2(C)CCN2C(=O)Cc2ccc(C(C)(C)C)cc2)cc1` (centres undefined) gave TRAIL sens C8 25.
`Cc1ccc(C(=O)COC(=O)c2ccc3c(c2)C(=O)N(c2cccc4ncccc24)C3=O)cc1` gave PPC-1+TRAIL kill 27, Platelet DG rel -13, TRAIL sens C8 51*, STAT1 blocker 7 and STAT3 blocker 1.
Cc1ccc(C(=O)Nc2ncc3c(n2)CC(c2ccco2)CC3=O)cc1 (centres undefined) was read as PPC-1+TRAIL kill 31, Platelet DG rel 5, TRAIL sens C8 10, STAT1 blocker 2 and STAT3 blocker 6.
Screening N#Cc1c(-n2cccc2/C=N/O)sc2c1CCCC2 returned PPC-1+TRAIL kill 11, Platelet DG rel 5, TRAIL sens C8 13, STAT1 blocker 3 and STAT3 blocker 13.
CN(C)c1ccc(-c2ccnc3c2CC(C)(C(=O)NCc2ccc(F)c(F)c2)O3)cc1 (centres undefined) was read as TRAIL sens C8 -5.
`Cc1nc(SCCC(=O)O)c2cc(-c3ccccc3)sc2n1` gave Platelet DG rel -7 and TRAIL sens C8 63*.
Nc1ncnc2c1ncn2C1OCC(O)C1O (centres undefined) was read as TRAIL sens C8 -13.
CCOC(=O)COc1ccc(S(=O)(=O)NCc2ccco2)cc1 was read as PPC-1+TRAIL kill 0, Platelet DG rel -5, TRAIL sens C8 -9, STAT1 blocker -10 and STAT3 blocker 0.
